Values without a mark were called inactive.
Columns and labels:
[1] = system: Sporothrix brasiliensis CBS 133006; assay: growth inhibition relative to untreated control; higher = more growth inhibition (more antifungal activity), active = 80 or more; extreme values may be limits of the assay; conditions: 1 µM; 48 h
How it was run: (§1)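 Each value is the percent growth inhibition compared with cells left untreated. Reference isolates were grown as yeast-form cells in brain heart infusion broth with 2% glucose for 7 days at 36°C, then exposed at 1 x 10^5 CFU/ml to library compounds at a final 1 μM for 48 h at 35°C in 5% CO2. Growth was inspected visually under an inverted light microscope and quantified by spectrophotometric readings, with runs in quadruplicate.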

[2] = system: Sporothrix schenckii ATCC 32286; assay: as above; conditions: 1 µM; 48 h
How it was run: as §1

SMILES	growth inhibition [1] [%]	growth inhibition [2] [%]
COC(=O)C1=C(C)NC(C)=C(C(=O)OC(C)C)C1c1cccc2nonc12 (configuration not stated)	10.8	11
N=C(N)Nc1ccc(-c2ccc(-c3ccc(N=C(N)N)c(Cl)c3)o2)cc1Cl	1.75	0
COc1ccc(-c2nnc3ccc(-c4cccc(C(C)C)c4)cn23)cc1OC	17	16.8
CC(C)=CCC/C(C)=C/CNCCNC1C2CC3CC(C2)CC1C3 (configuration not stated)	44.2	22.2
NS(=O)(=O)c1cncc(-c2ccc3nccc(-c4cn[nH]c4)c3n2)c1	5.5	2
Cn1c(=O)c2c(S(C)(=O)=O)snc2n(C)c1=O	9	13.2
c1cncc(NCc2ccc(-c3cc4ccncc4cc3OC3CCNCC3)s2)c1	20.8	3
CCc1cc(=O)n(C)c(SC(C)C(=O)Nc2ccc(F)cc2)n1 (configuration not stated)	9.25	13.5
COc1cccc(-n2nnnc2S(=O)(=O)Cc2ccccc2)c1	19	6
COc1cccc(CC(=O)N2CCC(n3c(C)nc4ccc(F)cc43)CC2)c1	7.5	6.25
Cc1cc(OCC(=O)Nc2ccc(C(C)C)cc2)n(C)c(=O)c1C#N	3.5	8
Cn1ncc2c(N3CCOCC3)nc(NCCc3c[nH]c4ccccc34)nc21	8.25	0
N#Cc1nc(-c2ccccc2F)oc1NCCc1ccccc1	3.75	0
CCc1nc2ccccc2n1CC(O)COc1cc(C)ccc1Cl (configuration not stated)	1.25	11
Cc1ccc(NC(=O)c2cc(S(=O)(=O)NC(C)(C)C)ccc2C)nc1	4.25	0
CCCCS(=O)(=O)Nc1ccc2cnn(C)c2c1	4.75	1.75
Cc1ccc2cc(C3NC(=O)c4ccccc4N3)c(Cl)nc2c1 (configuration not stated)	8	4
Brc1cncc(-c2cc(NCCCn3ccnc3)nc(-c3ccccc3)n2)c1	22	3.5
COc1cccc2c(C)nc(N=C(N)N)nc12	10	20.8
CN(C(=O)c1cc2c(-c3cncnc3)cccc2[nH]1)c1ccccc1	8.25	3.25
Cc1cc(C(=O)Nc2cnn(Cc3ccc(Cl)cc3Cl)c2)no1	5.75	12
CN1CCCN(C(c2ccccc2)c2ccc(Cl)cc2)CC1 (configuration not stated)	6	6.5
CS(=O)(=O)N1CCC(CCn2nc(Cc3cccc4ccccc34)c3c(N)ncnc32)CC1	5.5	14
Cc1cc(Cl)c(S(=O)(=O)N2CCCC2)cc1OCC(=O)NC1CCCCC1	8	0
CCOc1ccc2cc(-c3nn(C(C)(C)C)c(N)c3C(N)=O)cnc2c1	0	2.5
CS(=O)(=O)c1cccc(-c2cnc3[nH]cc(-c4ccc(CCC(=O)O)cc4)c3c2)c1	4.25	0

SMILES	growth inhibition [1] [%]	growth inhibition [2] [%]
O=C1Nc2ccc(Br)cc2C12NCCc1c2[nH]c2ccccc12 (configuration not stated)	18.8	4.75
CCS(=O)(=O)N(Cc1ccco1)Cc1cc2ccc(C)cc2nc1O	2.5	2
O=C(c1[nH]nc2c1CCCC2)N1CCN(Cc2ccc3c(c2)OCO3)CC1	9.75	16.2
CCOc1ccc(OCC(=O)Nc2cc(C)cc(C)c2)cc1	12.2	18
COc1ccc(OC(C)C(=O)Nc2ccc(Cl)cc2C)cc1 (configuration not stated)	10.5	11.2
COc1cccc(OCC(=O)c2ccc(Br)cc2)c1	16	22
Nc1ncc(Br)cc1-c1nc2cc(Cl)cnc2[nH]1	12	19.2
N#Cc1ccc(-c2cnc(N)c(-c3ccc(C(N)=O)cc3)n2)cc1	3.75	9
O=C(c1ccc(F)cc1)N(CCNc1ccccc1)c1ccccc1	16.5	12.2
Cc1cc(O)nc(-n2nc(C)cc2C)n1	4.75	11.8
COc1ccc(C2=NN(C3CCCCCC3)C(=O)[C@@H]3CC=CC[C@H]23)cc1OCCCCOc1ccc(-c2nnn[nH]2)cc1	2.5	9.5
O=C1COCc2ccc(Br)cc2N1Cc1ccc(C(F)(F)F)cc1	0	2.75
CC1CCCCN1C(=O)NCCc1coc(-c2ccc(F)cc2)n1 (configuration not stated)	11	0
COc1ccc(-c2nn(C(C)C)c3ncnc(N)c23)cc1OC	6	14.2
c1ccc(Oc2ccc(-c3cc(C4CCOCC4)[nH]n3)cc2)cc1	3	2.75
CCOc1ccc2cc(-c3nn(CC4CCN(C)CC4)c4ncnc(N)c34)ccc2c1	1.75	15.8
COc1ccc(C2CC(c3cccs3)=NN2C(=O)c2ccco2)cc1OC (configuration not stated)	0	18.8
COc1cc(-c2cc(-c3ccc(S(C)(=O)=O)cc3)cnc2N)ccc1O	17.8	19.8
Cc1ccc(NC(=O)CC2COc3ccccc3O2)cc1Cl (configuration not stated)	10	0
c1ccc(Oc2ccc(-c3cc(N4CCOCC4)[nH]n3)cc2)cc1	4.25	8
O=C(C1CCN(c2cc(-n3cccc3)ncn2)CC1)N1CCc2ccccc2C1	6	10.2
CC(C)C(NC(=O)Cc1cccc2ccccc12)C(=O)Nc1cccc(C#N)c1 (configuration not stated)	4	9.25
FC(F)(F)c1cnc(Sc2nnc(-c3ccncc3)o2)c(Cl)c1	3.5	0
O=[N+]([O-])c1cn2c(n1)OC[C@@H](OCc1ccc(OC(F)(F)F)cc1)C2	9	10.2
COc1cc(OC)cc(C(=O)NCC2Cc3cc(Cl)cc(-c4ccncc4)c3O2)c1 (configuration not stated)	17.5	2
COc1ccc(Nc2ccccc2NC(=O)c2ccc(O)nc2)cc1	14.2	4.25

SMILES	growth inhibition [1] [%]	growth inhibition [2] [%]
O=C1N(Cc2cc3ccccc3s2)CC2CN(Cc3ccccc3)CCN12 (configuration not stated)	22	4.5
Cc1c[nH]c(CCNC(=O)c2cc(-c3ccc(Cl)cc3)cs2)n1	4	0
CC(C)(C)OC(=O)N1CCN(c2cc(-c3ccc(Oc4ccccc4)cc3)n[nH]2)CC1	10.5	0
Cc1ccc(S(=O)(=O)n2cc(-c3ccnc(N)c3)c3cc(Br)cnc32)cc1	0	5.25
c1ccc(Oc2ccc(-c3cc(CN4CCOCC4)[nH]n3)cc2)cc1	2.25	5.75
Nc1ncc(-c2cn[nH]c2)cc1-c1nc2cc(Cl)cnc2[nH]1	12	11
CCn1cnc2c(Nc3cc(F)cc(F)c3)nc(C#N)nc21	13	3.75
O=C(NCc1cc(Cl)cc(Cl)c1)c1c(C(F)(F)F)nc2ccccn12	21.5	11.2
CC1=Nc2ccc(Cl)cc2C(O)(c2ccc(C)cc2)N1CCN1CCCCC1 (configuration not stated)	12.2	1.25
Cc1nn2c(=O)c3c([nH]c2c1-c1ccc(Cl)cc1)CCCC3	12.8	15.8
COc1ccc(-c2onc(C(F)(F)F)c2-c2ccc(Cl)cc2)c(O)c1	11.8	6
COc1ccc(-c2cc(NC(=O)c3ccc(F)cc3Cl)ccc2OC)cc1	0	6.75
CCOC(=O)NC(=O)c1ccsc1NC(=O)c1nc2ccccc2s1	32.8	2.25
CN1CCN(S(=O)(=O)c2ccc(-c3ccc4c(Nc5ncc(Cl)cn5)ccnc4c3)cc2)CC1	13	10.8
COc1ccc(CN2CCOc3ccc(C(C)(O)CN(C)C)cc3C2)cc1C (configuration not stated)	1.25	16
O=C(Nc1cccnc1)c1c(O)c2cccc3c2n(c1=O)CC3	19.5	11.2
CC(C)C(Oc1cccc2ccccc12)C(=O)O (configuration not stated)	23.2	4.25
CS(=O)(=O)c1ccc(C(=O)N(CC2CCCO2)c2nc3ccccc3s2)cc1[N+](=O)[O-] (configuration not stated)	27.2	19
C[C@]1(COc2ccc(N3CCC(Oc4ccc(OC(F)(F)F)cc4)CC3)cc2)Cn2cc([N+](=O)[O-])nc2O1	7.25	4.5
NCC(c1cccs1)S(=O)(=O)c1ccccc1 (configuration not stated)	24.2	0
Cc1nnc(NC(=O)c2cn(-c3ccccc3)nc2-c2ccccc2C)o1	1.5	22.8
O=C(c1ccco1)N(CCCn1ccnc1)c1nc2c(Cl)cccc2s1	6	10.2
CN1CCN(c2nccc3[nH]c(-c4cccc(F)c4)cc23)CC1	2.5	19.5
NC(=O)c1cc(-c2ccsc2)ccc1OCCOc1ccccc1	7.25	12.2

— the supplement of paper PMC7556523
